Experimental findings from the antibiotic and cytotoxicity screens of Wong et al. (2023) are described below.

Each structure is given as a SMILES string. Out of some 39,000 compounds screened, about 3,300 (8.5%) were called active. Many of the other results were omitted from the sample, so actives are more common in it than they were.

The test system of the test is HepG2. The test can be described thus: cytotoxicity call (relative viability < 0.9). To be noted: 10 µM.
On to `CCCOc1ccc(S(=O)(=O)NCC[C@@H]2CCCN2C)cc1-c1nc2c(CCC)nn(C)c2c(=O)[nH]1`, for which the cytotoxicity call was “inactive”.

With `COc1ccc(CN(C)C[C@H]2OCCCC[C@H](C)Oc3ccc(NC(=O)Nc4ccc(F)cc4)cc3C(=O)N([C@@H](C)CO)C[C@@H]2C)cc1`, the cytotoxicity call is “inactive”.

Take `NC(=O)[C@H]1[C@@H]2C(=O)O[C@@H](c3ccccc3)[C@@H](c3ccccc3)N2[C@@H](c2ccccc2OCCO)[C@]12C(=O)Nc1ccc(C#CC3=CCCCC3)cc12`: the cytotoxicity call was “active”.

In the case of `COc1ccccc1C#Cc1ccc2c(c1)O[C@@H](CN(C)Cc1cccnc1)[C@@H](C)CN([C@H](C)CO)S2(=O)=O`, the cytotoxicity call is “inactive”.

Take `COc1ccc(C#Cc2ccc3c(c2)[C@]2(C(=O)N3)[C@H](C(=O)N3CCN(c4ncccn4)CC3)[C@H]3C(=O)O[C@H](c4ccccc4)[C@H](c4ccccc4)N3[C@@H]2c2ccccc2OCCO)cc1`: the cytotoxicity call was “inactive”.

In the case of `CCCNC(=O)Nc1ccc2c(c1)OC[C@H](C)N(C(=O)C1CCOCC1)C[C@H](C)[C@@H](OC)CN(C)C2=O`, the cytotoxicity call is “inactive”.

`C[C@H]1CN([C@@H](C)CO)C(=O)c2cccc(NC(=O)CCCCCC(=O)Nc3ccccc3N)c2O[C@H]1CN(C)C(=O)Nc1ccccc1`: the cytotoxicity call is “inactive”.

`CN(C)C(=O)C[C@@H]1CC[C@@H](NC(=O)C2CCOCC2)[C@H](CO)O1`: the cytotoxicity call is “inactive”.

With `CC[C@H]1OC(=O)[C@H](C)[C@@H](O[C@H]2C[C@@](C)(OC)[C@@H](O)[C@H](C)O2)[C@H](C)[C@@H](O[C@@H]2O[C@H](C)C[C@H](N(C)C)[C@H]2O)[C@](C)(OC)C[C@@H](C)C(=O)[C@H](C)[C@@H](O)[C@]1(C)O`, the cytotoxicity call is “inactive”.

As for `CO[C@H]1CN(C)C(=O)c2ccc(NC(=O)Nc3cccc(Cl)c3)cc2OC[C@H](C)N(C(=O)Nc2c(C)noc2C)C[C@H]1C`, the cytotoxicity call is “inactive”.

Take `C[C@@H]1CN([C@H](C)CO)C(=O)c2cccc(NC(=O)C3CCOCC3)c2O[C@@H]1CN(C)S(=O)(=O)c1ccccc1`: the cytotoxicity call is “inactive”.

On to `C[C@H]1CN([C@@H](C)CO)C(=O)c2cc(NS(C)(=O)=O)ccc2O[C@@H]1CN(C)S(=O)(=O)c1ccccc1`, for which the cytotoxicity call is “inactive”.

With `O=C(C[C@@H]1CC[C@@H]2[C@H](COC[C@@H](O)CN2C(=O)c2cccnc2)O1)NCc1ccc(-c2ccccc2)cc1`, the cytotoxicity call is “inactive”.

`C[C@H](CO)N1C[C@H](C)[C@@H](CN(C)Cc2ccc(C(F)(F)F)cc2)Oc2c(NC(=O)Nc3ccc(F)cc3)cccc2C1=O`: the cytotoxicity call is “active”.

On to `C[C@H](CO)N1C[C@H](C)[C@H](CN(C)Cc2ccc(Oc3ccccc3)cc2)Oc2cc(Br)ccc2S1(=O)=O`, for which the cytotoxicity call is “inactive”.

Consider `O=C(NC1Cc2ccccc2C1)[C@@H]1[C@@H](CO)[C@@H]2Cn3c(cccc3=O)[C@@H]2N1C(=O)c1cnccn1`, for which the cytotoxicity call is “inactive”.

For the compound `C[C@@H]1CN([C@H](C)CO)C(=O)Cc2cc(NC(=O)CCCCCC(=O)Nc3ccccc3N)ccc2O[C@@H]1CN(C)Cc1ccc(C(F)(F)F)cc1`, the cytotoxicity call was “active”.

Turning to `C[C@@H]1CN([C@@H](C)CO)C(=O)c2cc(NC(=O)Nc3ccc(C(F)(F)F)cc3)ccc2O[C@H]1CN(C)Cc1ccccc1`, the cytotoxicity call is “inactive”.

Turning to `COc1ccc(CN(C)C[C@@H]2Oc3ccc(NS(C)(=O)=O)cc3CC(=O)N([C@H](C)CO)C[C@@H]2C)cc1`, the cytotoxicity call is “inactive”.

As to `C[C@@H]1CCCCO[C@H](CN(C)C(=O)NC2CCCCC2)[C@H](C)CN([C@H](C)CO)C(=O)c2cc(NS(=O)(=O)c3ccc(F)cc3)ccc2O1`, the cytotoxicity call was “active”.

For `C[C@H]1CN([C@@H](C)CO)C(=O)CCCn2cc(nn2)CO[C@@H]1CN(C)C(=O)Nc1cccc(Oc2ccccn2)c1`, the cytotoxicity call was “inactive”.

Regarding `Cc1noc(C)c1S(=O)(=O)N(C)C[C@H]1Oc2ccc(NC(=O)C3CCCCC3)cc2CC(=O)N([C@@H](C)CO)C[C@H]1C`, the cytotoxicity call is “inactive”.

For `COc1cccc(C#Cc2ccc3c(c2)O[C@@H](CN(C)C(=O)c2ccccn2)[C@@H](C)CN([C@@H](C)CO)S3(=O)=O)c1`, the cytotoxicity call is “inactive”.

In the case of `CCS(=O)(=O)Nc1ccc2c(c1)C(=O)N(C)[C@H]1CC[C@H](CC(=O)N[C@@H]3CCN(Cc4ccccc4)C3)O[C@H]1CO2`, the cytotoxicity call was “inactive”.

For `CO[C@H]1CN(C)C(=O)c2cc(NS(=O)(=O)CC(F)(F)F)ccc2OC[C@@H](C)N(C(=O)c2ccc3c(c2)OCO3)C[C@H]1C`, the cytotoxicity call is “inactive”.

As to `CCCN(C)C[C@H]1OCCCC[C@H](C)Oc2ccc(NC(=O)Nc3cccc4ccccc34)cc2C(=O)N([C@@H](C)CO)C[C@H]1C`, the cytotoxicity call is “inactive”.

With `C[C@@H]1CCCCO[C@H](CN(C)Cc2ccc(Cl)c(Cl)c2)[C@@H](C)CN([C@H](C)CO)C(=O)c2cc(NC(=O)Nc3ccc4c(c3)OCO4)ccc2O1`, the cytotoxicity call is “active”.

For the compound `C[C@@H]1CN([C@@H](C)CO)S(=O)(=O)c2ccc(-c3ccc(C(=O)N(C)C)cc3)cc2O[C@H]1CN(C)C(=O)C1CCC1`, the cytotoxicity call was “inactive”.

Regarding `C[C@@H]1CN([C@@H](C)CO)C(=O)c2cc(NC(=O)Nc3ccc4c(c3)OCO4)ccc2O[C@@H](C)CCCCO[C@H]1CN(C)Cc1ccncc1`, the cytotoxicity call is “inactive”.

Turning to `C[C@H]1CN([C@@H](C)CO)C(=O)c2cccc(NC(=O)c3nc4ccccc4s3)c2O[C@H]1CN(C)S(=O)(=O)c1cn(C)cn1`, the cytotoxicity call is “inactive”.

As to `C[C@@H]1CCCCO[C@H](CN(C)Cc2ccccc2)[C@@H](C)CN([C@H](C)CO)C(=O)c2cc(NS(=O)(=O)c3ccc(Cl)cc3)ccc2O1`, the cytotoxicity call was “inactive”.

Regarding `Cn1cnc([N+](=O)[O-])c1Cl`, the cytotoxicity call is “inactive”.

As to `O=C(C[C@@H]1CC[C@@H]2[C@H](COC[C@H](O)CN2C(=O)Nc2ccc(Cl)cc2)O1)NCCc1ccncc1`, the cytotoxicity call was “inactive”.

For `C[C@@H]1CN([C@H](C)CO)C(=O)c2cccc(NC(=O)C3CCOCC3)c2O[C@@H]1CN(C)Cc1ccc(C(=O)O)cc1`, the cytotoxicity call is “inactive”.

Regarding `O=C1N[C@@H]2[C@@H]1[C@H]1C=C[C@H]2C1`, the cytotoxicity call is “inactive”.

Regarding `O=C(CCCCCNC(=O)OCc1ccc(CO[C@H]2C[C@@H](c3ccc(C(F)(F)F)cc3)C=C(C(=O)N3CCN(Cc4ccc5c(c4)OCO5)CC3)O2)cc1)NO`, the cytotoxicity call was “inactive”.

Consider `C[C@H](CO)N1C[C@H](C)[C@H](CN(C)Cc2ccc(C(F)(F)F)cc2)OCCCC[C@H](C)Oc2ccc(NC(=O)CCC(F)(F)F)cc2C1=O`, for which the cytotoxicity call was “inactive”.

As for `C[C@H]1CN([C@@H](C)CO)C(=O)CCCn2cc(nn2)CO[C@@H]1CN(C)C(=O)Nc1cccc2ccccc12`, the cytotoxicity call is “inactive”.

Consider `C[C@@H]1CN([C@@H](C)CO)C(=O)c2cc(NS(=O)(=O)c3cccs3)ccc2O[C@@H](C)CCCCO[C@@H]1CN(C)Cc1ccc(C(F)(F)F)cc1`, for which the cytotoxicity call was “inactive”.

On to `CC(C)NC(=O)Nc1ccc2c(c1)C(=O)N([C@@H](C)CO)C[C@@H](C)[C@@H](CN(C)Cc1ccc(-c3ccccc3)cc1)O2`, for which the cytotoxicity call was “active”.

With `C[C@H]1CN([C@@H](C)CO)C(=O)c2cccc(NC(=O)Nc3ccc(F)cc3)c2O[C@H]1CN(C)Cc1ccc(Cl)c(Cl)c1`, the cytotoxicity call was “inactive”.

Take `Cc1ccc(S(=O)(=O)Nc2ccc3c(c2)C(=O)N([C@@H](C)CO)C[C@@H](C)[C@@H](CN(C)Cc2ccc(C(F)(F)F)cc2)O3)cc1`: the cytotoxicity call is “inactive”.

Take `Cc1noc(C)c1NC(=O)Nc1ccc2c(c1)C(=O)N([C@@H](C)CO)C[C@H](C)[C@@H](CN(C)Cc1ccc3c(c1)OCO3)OCCCC[C@H](C)O2`: the cytotoxicity call was “inactive”.

For `O=c1[nH]cnc2nc[nH]c12`, the cytotoxicity call is “inactive”.

Take `Cc1ccc(S(=O)(=O)Nc2ccc3c(c2)C(=O)N([C@H](C)CO)C[C@H](C)[C@@H](CN(C)S(=O)(=O)c2ccc(Cl)cc2)OCCCC[C@@H](C)O3)cc1`: the cytotoxicity call was “active”.

As to `C[C@@H]1CCCCO[C@H](CN(C)Cc2ccc3c(c2)OCO3)[C@H](C)CN([C@H](C)CO)C(=O)c2cc(NC(=O)NC3CCCCC3)ccc2O1`, the cytotoxicity call is “inactive”.

On to `N[C@@H](Cc1ccc(Cl)cc1)C(=O)O`, for which the cytotoxicity call is “inactive”.

In the case of `CC(C)(C)c1ccc(C(=O)Nc2cccc(C(F)(F)F)c2)cc1`, the cytotoxicity call is “inactive”.

Take `CC(=O)O[C@@H]1CC[C@@]2(C)[C@@H](CC[C@]3(C)[C@@H]2C(=O)C=C2[C@@H]4[C@@H](C)[C@H](C)CC[C@]4(C)CC[C@]23C)[C@@]1(C)C(=O)O`: the cytotoxicity call was “inactive”.

As for `C[C@@H]1CN([C@H](C)CO)C(=O)c2cc(NC(=O)Nc3ccc(F)cc3)ccc2O[C@@H](C)CCCCO[C@H]1CN(C)Cc1ccc2c(c1)OCO2`, the cytotoxicity call was “active”.

For the compound `C[C@@H]1CN([C@@H](C)CO)C(=O)Cc2cc(NS(=O)(=O)c3cn(C)cn3)ccc2O[C@H]1CN(C)C(=O)Nc1ccc(F)cc1`, the cytotoxicity call was “inactive”.

Consider `C[C@@H]1CCCCO[C@H](CN(C)Cc2ccc(C(F)(F)F)cc2)[C@H](C)CN([C@@H](C)CO)C(=O)c2cc(NC(=O)CCCN(C)C)ccc2O1`, for which the cytotoxicity call is “active”.

As to `COc1ccc([C@H]([C@H](Cc2ccccc2)OC(C)=O)N(CC#C[C@@H](O)c2ccccc2)[C@@H](Cc2ccccc2)C(OC)OC)cc1`, the cytotoxicity call was “active”.

Take `Cc1ccc(S(=O)(=O)Nc2ccc3c(c2)C(=O)N([C@@H](C)CO)C[C@@H](C)[C@H](CN(C)Cc2ccc(Oc4ccccc4)cc2)O3)cc1`: the cytotoxicity call is “inactive”.

`C[C@@H]1CN([C@H](C)CO)C(=O)Cc2cc(NC(=O)C3CCCCC3)ccc2O[C@H]1CN(C)C(=O)Nc1cccc2ccccc12`: the cytotoxicity call is “inactive”.

Consider `C[C@H]1CN([C@@H](C)CO)C(=O)Cc2cc(NC(=O)Nc3cccc4ccccc34)ccc2O[C@@H]1CN(C)CC1CCCCC1`, for which the cytotoxicity call was “active”.

On to `CCc1c(O)cc(O)c(C(=O)c2ccc(OCCN3CCOCC3)c(OC)c2)c1CC(=O)N(CCOC)CCOC`, for which the cytotoxicity call is “active”.

On to `C=CCNC(=O)C(=O)NC[C@H]1OCCCN1S(=O)(=O)c1ccccc1`, for which the cytotoxicity call was “inactive”.

As for `C[C@@H]1CCCCO[C@H](CN(C)C(=O)c2ccncc2)[C@@H](C)CN([C@H](C)CO)C(=O)c2cc(NC(=O)C3CCCCC3)ccc2O1`, the cytotoxicity call is “inactive”.

As to `C[C@H]1CN([C@@H](C)CO)C(=O)Cc2cc(NC(=O)Nc3cccc4ccccc34)ccc2O[C@H]1CN(C)C(=O)Nc1ccc(F)cc1`, the cytotoxicity call is “inactive”.

For `C=CC1=C(C)c2cc3[nH]c(cc4nc(cc5[nH]c(cc1n2)c(C)c5CCC(=O)O)C(CCC(=O)O)=C4C)c(C)c3C=C`, the cytotoxicity call was “active”.

As for `C[C@@H]1CN([C@H](C)CO)C(=O)CCCn2nncc2CO[C@@H]1CN(C)S(=O)(=O)c1cn(C)cn1`, the cytotoxicity call was “inactive”.

With `C[C@@H]1CCCCO[C@H](CN(C)C(=O)C2CCCCC2)[C@H](C)CN([C@H](C)CO)C(=O)c2cc(NS(=O)(=O)c3ccc(F)cc3)ccc2O1`, the cytotoxicity call was “inactive”.

Take `C[C@@H]1CN([C@H](C)CO)C(=O)c2cc(NC(=O)Cc3cn(C)c4ccccc34)ccc2O[C@H]1CN(C)Cc1ccc(Cl)c(Cl)c1`: the cytotoxicity call is “inactive”.

Take `COc1ccc2c3c([nH]c2c1)[C@H](CO)N(C[C@]13CN(Cc2ccccc2F)C1)S(=O)(=O)c1cn(cn1)C`: the cytotoxicity call was “inactive”.

Turning to `Nc1cccc2c(=O)[nH][nH]c(=O)c12`, the cytotoxicity call is “inactive”.

On to `C[C@H](CO)N1C[C@H](C)[C@@H](CN(C)Cc2ccc(Cl)c(Cl)c2)Oc2ccc(NC(=O)Nc3ccc4c(c3)OCO4)cc2CC1=O`, for which the cytotoxicity call is “inactive”.

For `C[C@H]1CCCCO[C@H](CN(C)Cc2ccc(C(F)(F)F)cc2)[C@@H](C)CN([C@@H](C)CO)C(=O)c2cc(NC(=O)C3CCCCC3)ccc2O1`, the cytotoxicity call was “active”.

As to `Cc1c(NC(=O)c2cc3c(s2)CCCC3)cccc1-c1cn(C)c(=O)c(Nc2ccc([C@H]3C(=O)N(C)CCN3C)cc2)n1`, the cytotoxicity call is “inactive”.
